The text below walks through data of publication PMC4336329 (PLoS ONE, 2015).

About 14,000 (4.5%) of roughly 310,000 compounds showed an effect of 50% or more. Effects have a minus sign here. Only a selection was taken, and strong results are over-represented in it overall.
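Further: peak tail current of the secondary pulse compared with the same well before compound.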

Chain of human ether-à-go-go-related gene (hERG) potassium channel (Q12809 whole entry, looked up): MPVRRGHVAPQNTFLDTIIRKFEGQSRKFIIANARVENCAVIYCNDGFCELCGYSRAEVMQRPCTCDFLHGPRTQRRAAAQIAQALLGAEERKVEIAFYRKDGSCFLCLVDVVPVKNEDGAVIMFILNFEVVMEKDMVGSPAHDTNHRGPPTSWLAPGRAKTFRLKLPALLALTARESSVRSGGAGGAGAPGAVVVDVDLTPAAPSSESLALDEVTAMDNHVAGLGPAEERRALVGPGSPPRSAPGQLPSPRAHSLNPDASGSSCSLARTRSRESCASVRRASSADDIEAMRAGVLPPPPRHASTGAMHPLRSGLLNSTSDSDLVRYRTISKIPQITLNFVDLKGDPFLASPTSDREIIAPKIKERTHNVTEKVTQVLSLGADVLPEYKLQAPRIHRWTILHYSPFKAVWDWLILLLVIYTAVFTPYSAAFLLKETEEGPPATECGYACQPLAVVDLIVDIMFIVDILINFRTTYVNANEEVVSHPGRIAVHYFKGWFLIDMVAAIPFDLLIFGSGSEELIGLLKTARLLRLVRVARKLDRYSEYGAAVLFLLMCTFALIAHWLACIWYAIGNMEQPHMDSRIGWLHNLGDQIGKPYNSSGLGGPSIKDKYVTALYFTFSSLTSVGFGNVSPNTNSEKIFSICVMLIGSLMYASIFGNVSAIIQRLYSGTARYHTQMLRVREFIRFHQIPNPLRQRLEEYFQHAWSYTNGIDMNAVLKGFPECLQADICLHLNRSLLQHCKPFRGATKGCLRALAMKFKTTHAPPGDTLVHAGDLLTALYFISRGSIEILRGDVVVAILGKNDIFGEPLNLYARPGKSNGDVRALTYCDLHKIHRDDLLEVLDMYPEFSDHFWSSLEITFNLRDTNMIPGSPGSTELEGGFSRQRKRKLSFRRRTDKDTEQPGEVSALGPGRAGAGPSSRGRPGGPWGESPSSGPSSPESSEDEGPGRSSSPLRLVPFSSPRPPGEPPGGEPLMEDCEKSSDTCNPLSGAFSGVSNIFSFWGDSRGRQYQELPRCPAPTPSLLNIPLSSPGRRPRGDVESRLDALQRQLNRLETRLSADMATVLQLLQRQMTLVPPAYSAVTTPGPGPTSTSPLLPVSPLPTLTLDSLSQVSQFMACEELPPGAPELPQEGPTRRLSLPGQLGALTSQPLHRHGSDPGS

This experiment concerns the target human ether-à-go-go-related gene (hERG) potassium channel (human, UniProt Q12809). The experiment in a line: primary screen, population patch clamp on CHO cells stably expressing hERG; higher = less effect of the substance.
`Cc1c(NC(=O)COC(=O)CSc2ccc(C(N)=O)cc2[N+](=O)[O-])c(=O)n(-c2ccccc2)n1C`: the “hERG current change (%, negative = inhibition) at 10uM” value is given as 23.1%. Regarding `COc1ccc(C(=O)N/N=C\c2coc3ccccc3c2=O)cc1`, the “hERG current change (%, negative = inhibition) at 10uM” value came out at 6.36%. The value for `Nc1[nH]n2c(=O)c3c(nc2c1N=Nc1ccccc1)CCCC3` was -54.3%; that for `O=C1c2ccccc2C(=O)N1CCC(c1ccc(F)cc1)c1ccco1` (stereo not drawn) was -6.1%; that for `COCCn1c(=NC(=O)CSCC(=O)N2CCOCC2)sc2cc(C)ccc21` was -14.8%.

Take `COC(=O)CCC(=O)N1CCCC(N2CCN(c3ccc(OC)cc3)CC2)C1` (stereo not drawn): the “hERG current change (%, negative = inhibition) at 10uM” value is on record as -1.47%. On to `Cc1cc(C)nc(N(C#N)Cc2ccccc2)n1`, for which the “hERG current change (%, negative = inhibition) at 10uM” value stood at -4.34%. Turning to `O=C(Nc1nnc(-c2ccc(F)cc2)o1)c1ccc(S(=O)(=O)N2CCOCC2)cc1`, the “hERG current change (%, negative = inhibition) at 10uM” value was found to be -6.82%.

Turning to `CCOC(=O)N1CCC(N2C(=O)c3ccc(C(=O)O)cc3C2=O)CC1`, the “hERG current change (%, negative = inhibition) at 10uM” value was found to be 9.66%. With `O=C(COC(=O)c1ccc2ncsc2c1)NCc1ccc(Cl)cc1`, the “hERG current change (%, negative = inhibition) at 10uM” value is on record as -4.62%. For the compound `O=C(Nc1ccccc1SCC1CSc2nc3ccccc3c(=O)n21)c1ccccc1Cl` (stereo not drawn), the “hERG current change (%, negative = inhibition) at 10uM” value is reported as -70.5%. The result for `COC(=O)c1ccccc1NC(=S)N(Cc1ccc2c(c1)OCO2)Cc1cc2ccc(OC)cc2[nH]c1=O` reads -13.6%. `CCN(CC(=O)NCc1ccc(F)cc1)C(=O)CN1CCN(c2cc(Cl)ccc2C)CC1`: the “hERG current change (%, negative = inhibition) at 10uM” value is reported as -73.1%. The result for `COc1cccc(C2=CC(=O)C[C@H](c3ccc(F)cc3)C2)c1` reads -14.9%; that for `CCOC(=O)c1cnn2c(C)cc(-c3ccccc3)nc12`, -10.4%; that for `CN1CCN(CC(O)COc2ccc(Cl)cc2)CC1.Cl` (stereo not drawn), -12.5%. On to `NC(=O)CC(NC(=O)c1cccc(Br)c1)c1ccc(NC2CCCCCCC2)c([N+](=O)[O-])c1` (stereo not drawn), for which the “hERG current change (%, negative = inhibition) at 10uM” value was 6.95%. The value for `N#C/C(=C\c1cccnc1)c1nc2ccccc2[nH]1` was -10.4%; that for `CN(Cc1ccccc1)Cc1c(O)ccc2ccccc12` was 7.65%. The value for `COc1ccc(OC)c(NC(=O)CCN2CCN(c3ccccc3F)CC2)c1` was -22.1%; that for `COc1ccc(NS(=O)(=O)c2cccc(C(=O)NNC(=O)c3ccc(O)c(Cl)c3)c2)cc1` was -0.207%; that for `O=C(Nc1ccc(F)cc1)N1CCN(c2ccc3nnc(-c4ccc(F)cc4)n3n2)CC1` was -73.5%.

In the case of `O=C(Cc1ncc(C(F)(F)F)cc1Cl)N1CCN(c2ccc(F)cc2)CC1`, the “hERG current change (%, negative = inhibition) at 10uM” value is recorded as -41.3%.

Take `COCCn1c(SCC(=O)NC2CCCC2)nc2cccnc21`: the “hERG current change (%, negative = inhibition) at 10uM” value is given as 17.1%. The value for `O=C(c1ccc(CS(=O)(=O)c2ccc(Br)cc2)o1)N1CCN(c2ccccn2)CC1` was -36%; that for `O=C(N/N=C/C=C\c1ccco1)c1cccnc1` was 8.4%. On to `COc1ccc(OCc2nc(N)nc(Nc3ccccc3OC)n2)cc1`, for which the “hERG current change (%, negative = inhibition) at 10uM” value is 9.46%. With `CN(c1ccccc1)S(=O)(=O)c1cccc(C(=O)OCC(=O)Nc2ccc3[nH]c(=O)[nH]c3c2)c1`, the “hERG current change (%, negative = inhibition) at 10uM” value is 19.6%.

With `Cc1ccc(NC(=O)c2ccc3c(c2)OCO3)cc1S(=O)(=O)N1CCOCC1`, the “hERG current change (%, negative = inhibition) at 10uM” value is reported as -20.3%. The value for `COc1ccc(NC(=O)c2ccccc2NC(=O)CN2CCCCCC2)cc1` was 8.82%; that for `CN(C)CCNC(=O)/C(=C/c1ccc(-c2ccc(Cl)cc2Cl)o1)NC(=O)c1ccccc1` was -55.1%; that for `CCCCOc1ccc(NS(=O)(=O)c2ccc(-n3cnnn3)cc2)cc1` was -3.42%. As to `COc1ccc(N2CCN(Cc3cc4c(cc3O)CCC4)CC2)cc1`, the “hERG current change (%, negative = inhibition) at 10uM” value is reported as -12.4%. Turning to `CCn1cc(C(=O)NCc2ccccc2)c(=O)c2cc(F)c(N3CCN(C(=O)c4ccco4)CC3)cc21`, the “hERG current change (%, negative = inhibition) at 10uM” value is given as -39.6%.

Regarding `Cc1cc(S(=O)(=O)NCc2cccnc2)ccc1F`, the “hERG current change (%, negative = inhibition) at 10uM” value is -3.24%. In the case of `CCOC(=O)C1(CC2CCCCO2)CCN(Cc2nccn2-c2ccc(OC)cc2)CC1` (stereo not drawn), the “hERG current change (%, negative = inhibition) at 10uM” value was -5.78%. The result for `CC(C)C(=O)Nc1ccc(C(=O)NNC(=O)c2ccco2)cc1` reads 7.75%; that for `COC(=O)c1ccc(CN2CCC(Oc3ccc(C(=O)N4CCCCC4)cc3)CC2)cc1`, -51.7%. Take `CC(=O)N1CC(C)Sc2ccc(S(=O)(=O)NCc3ccc(F)cc3)cc21` (stereo not drawn): the “hERG current change (%, negative = inhibition) at 10uM” value is -49.6%.

For the compound `Cc1csc2nc(COC(=O)c3ccc(Cl)c([N+](=O)[O-])c3)cc(=O)n12`, the “hERG current change (%, negative = inhibition) at 10uM” value is recorded as -63.1%. As to `CCOC(=O)N1CCC(n2c(SCC(=O)NCCC3=CCCCC3)nc3ccccc3c2=O)CC1`, the “hERG current change (%, negative = inhibition) at 10uM” value is given as -59.3%.

Take `COCc1ccc(C(=O)N(C)CC2CCCN(CCc3ccccc3F)C2)o1` (stereo not drawn): the “hERG current change (%, negative = inhibition) at 10uM” value is listed as -41%.
